Compounds with a hit are over-represented: about 1.2% of the library has one in this group of screens.
Avidin bead fluor = avidin bead compound fluorescence profile | 220,000 compounds, 0.38% hits | Avidin beads, compound fluorescence 488/530 nm, flow cytometry; active compounds read high | fluorescence (KMESF) at 10 µM; in the data active means fluorescence above about 47
RGS8-Gao reg = human RGS8-Galphao interaction regulation; response (percent of control binding), % at 10 µM; AID 1423; P09471; multiplexed bead flow cytometry, RGS8-Galphao binding; actives lie on both sides; 220,000 compounds, 0.34% hits; in the data active means response below about 60% or above about 140%; inactive means in between;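 further: Galphao activated as the GDP aluminium fluoride complex binding bead-coupled RGS8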
Target sequence (P09471 whole entry, looked up): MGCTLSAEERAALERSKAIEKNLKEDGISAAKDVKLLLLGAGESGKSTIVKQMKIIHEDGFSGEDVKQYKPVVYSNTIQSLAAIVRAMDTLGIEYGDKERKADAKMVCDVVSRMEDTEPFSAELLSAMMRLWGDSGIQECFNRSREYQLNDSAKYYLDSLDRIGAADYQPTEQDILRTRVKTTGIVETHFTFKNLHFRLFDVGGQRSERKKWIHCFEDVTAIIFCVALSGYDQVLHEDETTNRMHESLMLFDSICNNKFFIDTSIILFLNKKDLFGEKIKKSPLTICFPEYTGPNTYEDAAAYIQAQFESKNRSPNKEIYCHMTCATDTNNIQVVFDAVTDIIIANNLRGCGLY
RGS7-Gao reg = modulates binding of RGS7 to human Galphao; P09471; Multiplexed bead flow cytometry; actives lie on both sides; binding response (% of control), % at 10 µM; 220,000 compounds, 0.35% hits; AID 1439; in the data active means binding response below about 49% or above about 150%; inconclusive means no clear call, values can overlap the other calls; inactive means in between;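 further: fluorescent Galphao held in activated GDP-AlF4 state binding bead-coupled RGS7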
GSH fluor = GSH bead compound fluorescence profile; GSH beads flow cytometry, compound fluorescence 488/530 nm; active compounds read high; fluorescence (KMESF) at 10 µM; 190,000 compounds, 0.25% hits; in the data active means fluorescence above about 89;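 further: glutathione beads carrying GST-tagged Bcl family fusion proteins plus one bare bead set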
RGS16-Gao = RGS16-Galphao interaction regulator (human) | bead-based flow cytometry RGS16-Galphao binding, fluorescence; actives lie on both sides | binding response (% of control), % at 10 µM | 220,000 compounds, 0.38% hits;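 further: Galphao activated by GDP with aluminum fluoride before binding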
Target sequence (O15492 whole entry, looked up): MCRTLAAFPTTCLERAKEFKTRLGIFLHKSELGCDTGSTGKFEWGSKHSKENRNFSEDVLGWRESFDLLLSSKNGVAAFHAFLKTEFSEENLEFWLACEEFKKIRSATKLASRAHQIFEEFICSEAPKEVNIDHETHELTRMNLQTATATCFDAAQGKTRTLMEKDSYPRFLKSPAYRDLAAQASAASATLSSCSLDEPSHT
Target sequence (P09471 whole entry, looked up): as the sequence (P09471 whole entry, looked up) above
RGS4-Gao reg = human RGS4-Galphao interaction regulation | P09471 | Multiplexed bead flow cytometry, RGS4-Galphao binding; actives lie on both sides | binding response (% of control), % at 10 µM | AID 1415 | 220,000 compounds, 0.33% hits; in the data active means binding response below about 49% or above about 150%; inactive means in between;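 further: fluorescent Galphao activated with aluminum fluoride binding bead-coupled RGS4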
RGS4-Gao HTS = modulates binding between human RGS4 and Galphao | multiplexed bead flow cytometry, RGS–Galpha-o binding | shares compounds with RGS16-Gao | RGS4–Galpha-o binding response, % at 10 µM | 1,600 compounds, 99% hits;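 further: fluorescently labeled Galpha-o bound to GDP with aluminium fluoride binding biotinylated RGS beads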
Biotin-avidin = counter-screen: compounds disrupting biotin binding to avidin beads | shares compounds with RGS16-Gao | streptavidin beads, fluorescein-biotin binding, flow cytometry | inhibition, % at 10 µM | 1,700 tested, under 10 active;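 active means inhibition above 50%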;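 further: median green fluorescence of gated singlet beads compared with DMSO control wells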
RGS8-Gao single = RGS8-Galphao interaction regulation, single point confirmation; binding response (% of control), % at 10 µM; 1,700 compounds, 3% hits; shares compounds with RGS16-Gao; AID 1836; bead-based flow cytometry RGS8-Galphao binding, fluorescence; actives lie on both sides; in the data active means binding response below about 72% or above about 130%; inactive means in between;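 further: Galphao activated as GDP AlF4 complex before binding bead RGS8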
RGS7-Gao single = confirmation of regulators of human RGS7-Galphao interaction; shares compounds with RGS16-Gao; bead-based flow cytometry RGS7-Galphao binding; actives lie on both sides; response (percent of control binding), % at 10 µM; 1,700 compounds, 7.8% hits; AID 1837; in the data active means response below about 75% or above about 130%; inactive means in between;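 further: fluorescent Galphao activated with GDP and aluminum fluoride binding bead-coupled RGS7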
RGS16-Gao single = confirmation of regulators of human RGS16-Galphao interaction; bead-based flow cytometry, RGS16-Galphao binding; actives lie on both sides; shares compounds with RGS16-Gao; response (% of control binding), % at 10 µM; AID 1838; 1,700 compounds, 4% hits; in the data active means response below about 74% or above about 130%; inactive means in between;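 further: Galphao activated as the GDP aluminium fluoride complex binding bead-coupled RGS16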
RGS4-Gao single = confirmation of regulators of human RGS4-Galphao interaction. shares compounds with RGS16-Gao. RGS4-Galphao binding, multiplexed bead flow cytometry; actives lie on both sides. binding response (% of control), % at 10 µM. 1,700 compounds, 4% hits; in the data active means binding response below about 74% or above about 130%; inactive means in between
RGS19-Gao single = confirmation of regulators of human RGS19-Galphao interaction; shares compounds with RGS16-Gao; AID 1841; bead-based flow cytometry RGS19-Galphao binding; actives lie on both sides; 1,700 compounds, 5% hits; response (percent of control binding), % at 10 µM; in the data active means response below about 50% or above about 160%; inactive means in between
Numbers stand for hits; i = inactive; ? = inconclusive; nt = not tested or not shown; [ ] = dose if it differs, or a comment. Unless noted, how the calls were made is not given here.

SMILES	Avidin bead fluor	RGS8-Gao reg	RGS7-Gao reg	GSH fluor	RGS16-Gao	RGS4-Gao reg	RGS4-Gao HTS	Biotin-avidin	RGS8-Gao single	RGS7-Gao single	RGS16-Gao single	RGS4-Gao single	RGS19-Gao single
O=C(NNC(=O)C1C2CCC(C2)C1C(=O)O)c1cccc(Cl)c1 (configuration not stated)	i	i	?	i	i	i	nt	nt	nt	nt	nt	nt	nt
O=C(NCc1ccccc1)c1cnsn1	i	12.6	9.6	i	6.7	24.2	nt	i	i	i	i	i	i
O=C(NCC1OCCc2ccccc21)c1ccc(NC(=O)c2ccc(Cl)cc2Cl)cc1 (configuration not stated)	190	143[activator]	329[activator]	i	445[activator]	315[activator]	nt	i	i	i	i	i	i
CC1CCN(c2ccccc2N)CC1	i	i	152.8[activator]	i	i	163.2[activator]	nt	i	i	i	i	i	48.4
CCOC(=O)N1CCC(NC(=O)CCc2nc(-c3ccccc3F)no2)CC1	i	i	i	i	i	i	nt	nt	nt	nt	nt	nt	nt
CC(C)CCC1(CCNC(=O)c2cccs2)CCOC(C)(C)C1 (configuration not stated)	i	i	?	nt	i	i	nt	nt	nt	nt	nt	nt	nt
Cc1cc(C)nc(SCc2cnc(C)nc2N)n1	i	i	i	i	i	i	nt	nt	nt	nt	nt	nt	nt
CCOC(=O)/C=C/C(=O)N1CCN(C(=O)/C=C/C(=O)OCC)CC1	i	i	?	nt	i	i	nt	nt	nt	nt	nt	nt	nt
O=C(CSc1nn(-c2ccc(F)cc2)c(=S)s1)NC(=O)NCc1ccco1	i	i	i	i	19	i	74	i	i	i	i	i	i
c1ccc(-c2nc(-c3ccco3)n3ccccc23)cc1	i	7.9	0.6	i	-2.4	-6.6	nt	i	i	i	i	i	i
O=C1c2ccccc2C(=O)N1CCN1CCOCC1	233	i	259[activator]	i	i	i	92	nt	nt	nt	nt	nt	nt
CCOC(=O)c1c(NC(=O)c2cc(-c3ccc(O)cc3)on2)sc(C(C)=O)c1C	i	i	i	i	344.1[activator]	258.5[activator]	nt	i	i	145.2[activator]	195.8[activator]	151.7[activator]	432.9[activator]
Cn1c(=O)c2c(nc(SCCN3CCOCC3)n2Cc2ccc(F)cc2)n(C)c1=O	i	157.9[activator]	i	i	i	i	138.7	i	i	i	i	i	i
CC/S(=N\S(=O)(=O)c1ccc(C)cc1)c1ccccc1 (configuration not stated)	i	i	?	nt	i	i	nt	nt	nt	nt	nt	nt	nt
N#CC1CCN(c2ncccc2[N+](=O)[O-])CC1	i	i	?	nt	i	282[activator]	nt	i	i	i	i	i	i
O=C(NCCc1ccc(F)cc1)c1cc(=O)c2ccccc2o1	i	i	i	i	i	i	nt	nt	nt	nt	nt	nt	nt
O=S(=O)(c1ccc(F)cc1)N1CCCN(c2nccc(C(F)(F)F)n2)CC1	i	i	?	nt	i	i	nt	nt	nt	nt	nt	nt	nt
COc1ccc2nc(N/C(N)=N/C(=S)Nc3c(C)cccc3C)nc(C)c2c1	i	i	i	i	203.2[activator]	i	113.2	i	i	i	i	i	i
CN(C)/C=C/C(=O)c1ccc(F)cc1F	i	i	?	nt	i	i	nt	nt	nt	nt	nt	nt	nt
O=C(Cn1[nH]c(=O)c2ccccc2c1=O)NNC(=O)c1ccccc1	i	i	i	i	i	i	nt	nt	nt	nt	nt	nt	nt
CCn1c(SCC(=O)OCc2ccccc2)nc2c1c(=O)n(C)c(=O)n2C	i	i	i	i	i	i	nt	nt	nt	nt	nt	nt	nt
Cc1ccc(OCC(=O)O/N=C(\N)Cc2ccc(Cl)cc2)cc1	i	i	i	i	i	i	nt	nt	nt	nt	nt	nt	nt
O=C(O)CC1(CC(=O)Nc2cc(C(F)(F)F)cc(C(F)(F)F)c2)CCCCC1	i	i	?	nt	i	i	nt	nt	nt	nt	nt	nt	nt
COC(=O)c1sc(-c2ccc(Cl)cc2)cc1N	i	i	?	nt	i	i	nt	nt	nt	nt	nt	nt	nt
CC(=O)N1CCN(c2c(F)c(F)c(C(F)(F)F)c(F)c2F)CC1	i	i	i	i	i	i	nt	nt	nt	nt	nt	nt	nt
SMILES	Avidin bead fluor	RGS8-Gao reg	RGS7-Gao reg	GSH fluor	RGS16-Gao	RGS4-Gao reg	RGS4-Gao HTS	Biotin-avidin	RGS8-Gao single	RGS7-Gao single	RGS16-Gao single	RGS4-Gao single	RGS19-Gao single
Cc1ccc2c(c1)cc(CN(Cc1ccco1)C(=O)COc1ccccc1)c1nnnn12	102	i	159[activator]	i	i	i	126	i	i	i	i	i	i
Clc1ccc(OCc2noc(-c3ccsc3)n2)c(Cl)c1	i	i	?	nt	i	i	nt	nt	nt	nt	nt	nt	nt
COc1cccc(C(=O)c2c[nH]c(C(=O)NCc3ccco3)c2)c1	i	i	i	i	i	i	nt	nt	nt	nt	nt	nt	nt
CCCCCOc1ccc(CSC(=N)N)cc1[N+](=O)[O-]	i	i	49	i	i	42	nt	i	i	i	i	i	i
CC(/C=N/NC(=O)c1cc(-c2cccn2C)n[nH]1)=C\c1ccccc1	i	i	?	nt	i	i	nt	nt	nt	nt	nt	nt	nt
COc1ccc(-c2noc(Cc3ccc(Cl)cc3)n2)cc1OC	67	i	166.5[activator]	i	i	i	109.2	i	i	i	i	i	i
O=C(NC1CC1)c1ccc2c(c1)C1C3CCC(C3)C1C(c1ccccc1)N2 (configuration not stated)	i	i	i	i	i	i	nt	nt	nt	nt	nt	nt	nt
CC(C)CNC(=O)NC(=O)COC(=O)c1ccccc1Sc1ccc(C(F)(F)F)cc1[N+](=O)[O-]	i	i	i	i	i	i	nt	nt	nt	nt	nt	nt	nt
O=C(C1CCCN(S(=O)(=O)c2cccc3cccnc23)C1)N1CCN(c2ccc(F)cc2)CC1 (configuration not stated)	i	i	i	i	i	i	nt	nt	nt	nt	nt	nt	nt
Cn1ccnc1SCC(=O)n1c2c(c3ccccc31)CCCC2	i	54.9	i	i	i	i	59.9	i	i	i	i	i	i
Cc1ccc(S(=O)(=O)N/N=C/c2cccc([N+](=O)[O-])c2)cc1	i	i	i	i	-8.2	i	83.3	i	i	i	i	i	i

From PubChem
